Assay outcomes as filed in PubChem BioAssay.
An excerpt weighted towards active compounds, which were near 3.3% of everything screened.
PI5P4K alpha inh: PI5P4K alpha (human) kinase inhibition; P48426; PI5P4Kalpha enzyme, ADP-Glo luminescence, 60 min; stronger effect = lower value; max response, %; hit rate 1.2% among 330,000; active means max response of -50% or lower; inconclusive means between -30% and -50%; inactive means -30% or higher; further: value at the top dose of about 77 µM
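Enzyme plus substrate dispensed, test compounds pinned in, then ATP (5 microM final) added. After 60 min at RT, ADP-Glo reagent 1 for 45 min and reagent 2 for 30 min preceded luminescence imaging.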
USP2a block: inhibitors of human ubiquitin-specific protease USP2a; hit rate 0.01% among 330,000; O75604; Potency, µM (doses to about 38.3 µM), for inactives: at the top dose activity change, negative = inhibition, usual class: inhibitors; USP2 core, Ub-CHOP2 coupled fluorogenic reporter, 485/531;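 further: potency means the concentration at half of the fitted maximal effect; plate controls were DMSO wells for no effect and full inhibition by NEM control for full effect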
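Cell-free coupled assay: 10nM USP2 core preincubated 30min RT with compound in Tris-HCl pH 8.0/CaCl2/CHAPS buffer, then 25nM Ub-CHOP2 and 25nM reporter substrate; fluorescence (Ex 485/Em 531) read after 60min RT, normalized to NEM inhibition, concentration-response curves fitted.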
WRN inhibitor: WRN helicase (human) inhibition | WRN helicase unwinding, fluorescent forked duplex, kinetic | Potency, µM (series often up to 114 µM), inactives show at the highest dose activity change, negative = inhibition, actives largely listed as inhibitors | hit rate 0.46% among 360,000 | AID 651768; further: potency means the concentration at half of the fitted maximal effect; nearly all actives have a fitted effect of over 55% in size
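Primary qHTS, 1536-well format. 20 nM WRN + compound, 15 min RT; start with 100 nM forked fluorophore/quencher duplex, 2 mM ATP (final); kinetic read ex 525/em 598 nm.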
PLK1 PBD inh: inhibitors of human PLK1 polo-box domain binding; P53350; Plk1 PBD binding of FITC phosphopeptide, fluorescence polarization; Potency, µM, for the others: max response, negative = inhibition, hits mostly inhibitors; hit rate 2.8% among 360,000; further: potency means the concentration at half of the fitted maximal effect; series mostly up to about 57 µM; nearly all actives have a fitted effect of over 65% in size
USP1-UAF1 inh: blocks the human USP1/UAF1 deubiquitinase complex | hit rate 0.23% among 390,000 | recombinant USP1/UAF1, Ub-Rhodamine cleavage fluorescence | O94782 | Potency, µM (titrated, usually from 57.1 µM), inactives show top-dose activity change, negative = inhibition, hits mostly inhibitors; further: potency means the concentration at half of the fitted maximal effect; nearly all actives have a fitted effect of over 60% in size
Target sequence (O94782 whole entry, looked up): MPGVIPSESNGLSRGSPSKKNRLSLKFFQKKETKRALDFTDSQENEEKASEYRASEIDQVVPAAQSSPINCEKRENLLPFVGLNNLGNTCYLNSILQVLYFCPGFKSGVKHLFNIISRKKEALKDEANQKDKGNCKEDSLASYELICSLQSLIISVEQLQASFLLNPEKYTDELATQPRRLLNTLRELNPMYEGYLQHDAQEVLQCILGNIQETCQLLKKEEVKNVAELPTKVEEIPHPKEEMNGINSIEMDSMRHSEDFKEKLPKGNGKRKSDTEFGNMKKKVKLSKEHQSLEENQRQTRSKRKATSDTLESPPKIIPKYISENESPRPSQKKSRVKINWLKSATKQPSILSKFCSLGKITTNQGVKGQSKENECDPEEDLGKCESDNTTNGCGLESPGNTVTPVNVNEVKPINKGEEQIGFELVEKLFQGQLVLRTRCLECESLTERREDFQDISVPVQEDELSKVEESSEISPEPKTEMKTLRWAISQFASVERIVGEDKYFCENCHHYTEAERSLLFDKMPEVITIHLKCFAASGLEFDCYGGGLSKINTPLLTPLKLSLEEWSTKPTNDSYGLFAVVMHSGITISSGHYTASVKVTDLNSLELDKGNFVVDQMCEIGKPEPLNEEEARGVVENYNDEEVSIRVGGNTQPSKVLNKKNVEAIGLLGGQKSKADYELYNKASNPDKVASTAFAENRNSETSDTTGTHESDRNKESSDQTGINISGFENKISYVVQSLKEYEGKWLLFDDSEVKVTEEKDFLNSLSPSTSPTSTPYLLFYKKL
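USP1/UAF1 complex at 1 nM was preincubated with compound for 15 min at room temperature, then Ub-Rho substrate (150nM final) was added. Fluorescence (480/540 nm) was read kinetically, 6 reads every 60 seconds.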
* marks the source's active call; other numbers are inactive results; ? = inconclusive; · = no result given; [ ] = dose if it differs, or a comment. Unless noted, the call rests on the fitted dose curve; in most records, active means well fitted curve in the direction sought with a large enough effect; inconclusive means small, poorly fitted or top-dose-only effect, or another doubt; inactive means no such curve, though single readings can be large; an effect the other way counts as inactive or inconclusive. Unless noted, on the % scale 0 is the no-effect control and ±100 the full control effect.

SMILES	PI5P4K alpha inh	USP2a block	WRN inhibitor	PLK1 PBD inh	USP1-UAF1 inh
CC(C)CCn1nnnc1C(c1ccccc1)N1CCN(C)CC1 (stereo unspecified)	-1.2	1.8%	3.4%	-0.7%	-15.3%
S=C(NCCc1ccccc1)N/N=C/C1CCCCC1	·	3.2%	·	·	·
CC(=O)Nc1ccc(SCC(=O)Nc2oc(C)c3c(C)n[nH]c(=O)c23)cc1	-4.2	1.7%	-16.4%	18.9µM*	-9.5%
COc1ccc(NC(=O)CN2C(=O)/C(=C3\SC(=S)N(CCC(=O)O)C3=O)c3ccccc32)cc1	-8.7	1.2%	-1.7%	10.6µM*	-6.1%
COc1ccc(S(=O)(=O)Nc2ccc(-c3ccc4nncn4n3)cc2)c(OC)c1	-25.1	0.5%	-41.5%	18.9µM*	-6.6%
CCOC(=O)n1c(=O)n(Cc2cccc(C)c2)c2ccccc21	?	-5.2%	-8.3%	11.9µM*	-2.5%
C=CCNc1nc(C(=O)OCC(=O)c2cccc(Br)c2)cs1	-59.0*	-1.0%	?	-29.5%	-2.7%
Cc1cc(C(=O)O)ccc1-c1ccc(/C=C2\NC(=O)N(Cc3ccccc3Cl)C2=O)o1	-67.4*	-0.8%	50.1µM*	16.8µM*	-16.1%
O=S1(=O)c2ccc(Br)cc2OC(COCc2ccccc2)CN1Cc1ccccc1 (stereo unspecified)	-19.5	0.9%	-1.2%	23.8µM*	-22.9%
CCCCCCCCCCCNC(=O)c1ccoc1C	-18.7	0.1%	50.1µM*	?	-26.2%
O=C(CNC(=S)N(CCCN1CCOCC1)Cc1cccs1)NCCN1CCOCC1	15.4	1.5%	-5.6%	-10.0%	-7.1%
COc1cc(N(C(C)=O)c2ccc(O)c(C(=O)O)c2)c2ncccc2c1	?	·	-6.7%[11.6 µM]	-3.0%	31.6µM*
CCOC(=O)C1(Cc2ccc(OC)cc2)CCN(C(=O)c2cc(C)on2)CC1	-8.7	-3.8%	0.8%	-2.9%	-15.3%
Cc1ccc(S(=O)(=O)NC(=O)c2cc(C)n(-c3cc(S(=O)(=O)N4CCOCC4)ccc3N3CCCC3)c2C)cc1	·	2.9%	-10.5%	29.9µM*	-0.5%
O=C(/C=C/c1cccc(O)c1)c1cccnc1	-27.2	0.6%	-22.0%	?	7.4%
CCn1c(=O)c2cc(C(=O)N(C)c3cc(C)ccc3C)sc2c2ccccc21	·	·	·	·	-5.2%
C/C=C\C=C/C(=O)Nc1cccc(C2=NOC3(C2)C[C@@H](C(N)=O)N(C(=O)C2(C)CC2)C3)c1 (stereo partly specified)	?	-2.3%	-9.0%[11.6 µM]	-26.9%	-14.4%
CCOC(=O)c1c(C)[nH]c(C(=O)COC(=O)/C=C/c2cccc(OC)c2OC)c1C	2.5	2.3%	4.3%	-5.8%	-11.7%
COC(=O)Cn1c(C)nc2ccccc21	·	-1.7%	-1.6%	-2.3%	-7.6%
O=C(CSc1nnc(CNC(=O)c2ccco2)o1)Nc1ccccc1C(F)(F)F	-0.1	1.5%	0.5%[57.1 µM]	8.5%	-11.9%
CCOc1ccccc1NC(=O)c1cc2c(=O)[nH]c3ccccc3c2s1	·	·	·	·	10.1%
O=C(NCCCO)C(=O)NCC(c1ccc2c(c1)OCO2)N1CCOCC1 (stereo unspecified)	·	·	·	·	-21.0%
O=C(CSc1nc(-c2ccccc2)nc2ccc(F)cc12)Nc1cccc(C(=O)O)c1	-50.1*	-2.2%	-20.5%	-25.7%	-8.0%
COc1ccc(NC(=S)Nc2ccc(OC)cc2OC)c(OC)c1	-9.0	0.9%	-2.0%	26.7µM*	-6.2%
CCn1nc(C)cc1C(=O)Sc1cccc(Cl)c1	-0.9	-0.6%	3.0%	18.9µM*	-6.1%
SMILES	PI5P4K alpha inh	USP2a block	WRN inhibitor	PLK1 PBD inh	USP1-UAF1 inh
CC1=NN(c2ccccc2)C(=O)C1C(=S)SC1CC(=O)NC1=O (stereo unspecified)	?	·	-4.0%	10.6µM*	-27.0%
O=C(NCc1ccccc1)c1cnc(N2CCCCC2)c2ccccc12	·	·	·	·	-18.2%
Cc1sc(C(C2C(=O)CC(C)(C)CC2=O)C2C(=O)CC(C)(C)CC2=O)cc1[N+](=O)[O-]	?	0.0%	-8.6%[11.6 µM]	4.74µM*	-14.1%
CCOC(=O)Cc1csc(NC(=O)CC)n1	·	2.3%	-8.1%	-7.6%	-19.7%
Cc1cc(NC(=O)c2cc(-c3ccc(F)cc3)on2)nn1Cc1ccc(Cl)cc1	·	·	·	·	-16.6%
O=c1c2ccccc2sn1-c1ccc(F)cc1	-88.7*	0.3%	-4.6%[11.6 µM]	2.99µM*	3.4%
COc1cc(/C=C2/C(=O)NN(c3cccc(Cl)c3)C2=O)cc(OC)c1O	?	0.4%	-18.8%	19.8%	?
N#CC1=C(Nc2ccccc2Cl)SC(c2ccncc2)NC1=O (stereo unspecified)	?	·	9.6%[57.1 µM]	26.7µM*	·
NC(=O)CCC(NS(=O)(=O)c1ccc(Cl)cc1)C(=O)NCc1ccc(Cl)cc1 (stereo unspecified)	-7.5	-0.1%	-2.9%	-2.2%	-21.8%
COc1ccc(Cn2c(/C=C/c3ccccc3)nc3ccccc32)cc1	·	-0.7%	-7.9%	-4.9%	-6.5%
Clc1ccc(-c2nnc3sc(-c4ccccn4)nn23)cc1	·	1.0%	·	·	·
Cc1nn(-c2ccccn2)c2nc(-c3cccs3)cc(C(=O)N3CCOCC3)c12	?	-0.2%	5.4%	11.9µM*	-15.2%
O=C(CCCCn1c(=O)c2ccccc2n(CC(=O)Nc2cccc(F)c2)c1=O)NCCc1ccccc1	·	·	·	·	-22.5%
Cc1ccc(CNC(=O)C2CCCN(c3nnc(-n4c(C)ccc4C)s3)C2)cc1 (stereo unspecified)	·	·	·	·	-5.9%
CCc1ccccc1NC(=O)C(=O)NCC(c1cccnc1)N1CCc2ccccc21 (stereo unspecified)	·	·	·	·	-9.8%
O=C(c1cc(-c2ccc(O)cc2)on1)N1CCN(c2ccccc2)CC1	-14.2	-1.1%	-5.0%	33.6µM*	-8.0%
CN(C(=O)NC(=O)C1=C(N2CCOCC2)/C(=C/c2ccccc2)CC1)S(C)(=O)=O	·	-1.1%	-17.9%	-24.3%	-18.2%
COc1ccccc1-c1nc(SCC(=O)Nc2ccc(C)c(C)c2)n[nH]1	·	·	·	·	-16.3%
COc1cc(C(=O)Sc2ccc(C)cc2)cc(OC)c1OC	1.4	1.8%	-6.8%	-9.3%	-12.3%
Cc1ccc(OCC(=O)Nc2ccc3nn(-c4ccc(C)cc4)nc3c2)cc1	·	·	·	·	-6.8%
COc1ccccc1N(O)C1CC(=O)N(c2ccc(F)cc2)C1=O (stereo unspecified)	·	-0.4%	-18.1%	5.32µM*	-8.0%
CCOC(=O)N=S(N)(=O)c1ccc(Cl)cc1 (stereo unspecified)	?	-2.4%	-8.2%	10.6µM*	8.6%
CCOC(=O)c1c(S(=O)(=O)Nc2ccc(C)cn2)c(C)n(C)c1C	0.2	0.6%	-2.4%	21.2µM*	-15.7%
COc1cc(C)c(-c2[nH]ncc2-c2csc(C)n2)c(O)c1	-14.5	-10.8%	-0.4%	29.9µM*	-20.2%
O=C(O)c1ccc(-n2c(=O)c3ccccc3c3ccccc3c2=O)cc1	-1.0	1.0%	?	?	-28.6%
CCOC(=O)N1CCN(CCC(=O)c2ccc(Cl)cc2)CC1	-7.9	0.6%	?	11.9µM*	-17.5%
